Screening results deposited in PubChem BioAssay by National Center for Advancing Translational Sciences (NCATS).
This is a sample that favours compounds with a hit; in the whole collection about 11% have one here.
JMJD2E inh = JMJD2E (human) inhibition. B2RXH2. 1.6% of 230,000 active. JMJD2E catalytic domain, FDH-coupled NADH fluorescence (FDH is formaldehyde dehydrogenase). Potency, µM (doses to about 57.1 µM), inactives show at the highest dose activity change, negative = inhibition, usual class: inhibitors;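 also: potency is read from the fitted curve at half-maximal effect; 0% = wells with enzyme and -100% = buffer wells without enzyme; nearly all actives have a fitted effect of over 50% in size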
Target sequence (B2RXH2 1-337 limits assumed): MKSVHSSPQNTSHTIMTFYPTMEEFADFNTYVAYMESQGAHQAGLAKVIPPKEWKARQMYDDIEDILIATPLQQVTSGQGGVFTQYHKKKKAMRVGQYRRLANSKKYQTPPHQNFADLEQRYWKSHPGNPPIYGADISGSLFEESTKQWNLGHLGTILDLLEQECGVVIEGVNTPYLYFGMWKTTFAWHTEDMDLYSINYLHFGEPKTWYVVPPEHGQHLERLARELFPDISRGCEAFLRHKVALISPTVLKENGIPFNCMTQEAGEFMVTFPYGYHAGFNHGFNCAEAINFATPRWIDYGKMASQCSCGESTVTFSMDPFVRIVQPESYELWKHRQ
PNC assembly inh = perinucleolar compartment assembly inhibition; PC3M PTB-GFP, PNC prevalence imaging, 16 h; stronger effect = lower value; activity change (PNC), negative = inhibition, % at 10 µM; 3.1% of 140,000 active;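 active = readout at or below -70, meaning at least 70% loss of cells showing the perinucleolar compartment, a nuclear body marking cancer cells; inconclusive = readout between -30 and a set limit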;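 also: plate controls were DMSO wells for no effect and camptothecin positive control wells for full effect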
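Read-out is percentage of cells bearing a perinucleolar compartment, from automated 20x imaging of fixed, Hoechst-stained PC3M PTB-GFP cells. Cells were seeded 4 h, then exposed 16 h to compound (23 nl of library stock) in duplicate plates.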
ALDH1A1 inh = inhibitors of human aldehyde dehydrogenase 1A1; P00352; Purified ALDH1A1, NADH fluorescence, propionaldehyde substrate; Potency, µM (titrated, usually from 75.3 µM), for the others: at the highest dose activity, negative = inhibition, hits mostly inhibitors; 7.3% of 220,000 active;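 also: potency is read from the fitted curve at half-maximal effect; plate controls were no enzyme wells and a reference inhibitor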
HPGD inh = blocks human HPGD enzyme activity; P15428; purified HPGD, NADH fluorescence kinetic, PGE2 substrate; Potency, µM, without a hit: at the top dose activity change, negative = inhibition, actives largely listed as inhibitors; 4.3% of 150,000 active; also: potency is read from the fitted curve at half-maximal effect
Target sequence (P15428 whole entry, looked up): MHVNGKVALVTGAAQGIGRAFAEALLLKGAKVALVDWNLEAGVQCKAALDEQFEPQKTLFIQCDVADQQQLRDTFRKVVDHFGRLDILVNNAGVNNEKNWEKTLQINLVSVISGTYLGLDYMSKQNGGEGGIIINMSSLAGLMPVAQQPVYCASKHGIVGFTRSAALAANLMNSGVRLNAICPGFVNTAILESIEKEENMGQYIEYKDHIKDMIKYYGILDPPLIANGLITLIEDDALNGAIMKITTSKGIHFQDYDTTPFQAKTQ
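20 nM HPGD preincubated 15 min at room temperature with compound in 50 mM Tris-HCl pH 8, 0.01% Tween 20. Started with 1 mM NAD+ and 30 uM prostaglandin E2; NADH fluorescence (360/450 nm) read 5 times over 30-s intervals, last minus first.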
Numbers without * were called inactive; ? = inconclusive; · = no result given; ! = not active in a repeat; [ ] = dose if it differs, or a comment. Unless noted, calls follow the shape of the dose curve; as a rule, active = well fitted inhibition curve with a large enough effect (not every such curve was filed as active); inconclusive = small, poorly fitted or top-dose-only effect, or another doubt; inactive = no such curve, though single readings can be large or run the other way. Unless noted, % is scaled to controls: 0 for no effect and ±100 for the full control effect.

SMILES | JMJD2E inh | PNC assembly inh | ALDH1A1 inh | HPGD inh
CC(=O)c1cc(CN2CCN(C(C)C)C(CCO)C2)cs1 (centres undefined) | -3% | · | -2% | ·
C/C(=N\Nc1ccc([N+](=O)[O-])cc1)c1ccc(N2CCOCC2)cc1 | -2% | · | · | ·
O=C(COC(=O)CCSc1ccccc1)Nc1cc(F)ccc1F | 4% | · | -5% | ·
COc1ccc(NS(=O)(=O)c2ccc(N3CCOCC3)c(NC(=O)c3ccccc3Cl)c2)cc1 | -4% | 24 | 7% | -11%
Cc1ccc(S(=O)(=O)NCCCCCC(=O)Nc2nccs2)cc1 | 2% | 32 | 16µM* | -6%
Cc1cc(C)n2nc(SCc3nc4ccccc4[nH]3)nc2n1 | -2% | ? | 0% | -15%
O=C(CCC(=O)N(CC(=O)NC1CCCC1)C1CCCCC1)Nc1ccccn1 | -11% | · | 6% | ·
Cc1ccc(S(=O)(=O)N2CCCC2C(=O)OCc2ccccc2)cc1 (centres undefined) | 8% | -24 | 9% | -11%
Cc1nnc(NC(=O)c2ccc3c(c2)C(=O)N(CC2CCCO2)C3=O)s1 (centres undefined) | 4% | -90* | ? | -2%
O=C(CCN1CCOCC1)N/N=C/c1cc(Br)cc(Br)c1O | 28µM* | · | -1% | ·
Cc1[nH]c(=O)[nH]c(=O)c1CSCC(=O)OCC(=O)Nc1ccccn1 | -4% | · | · | ·
CC(Cc1ccc(O)c(O)c1)C(C)Cc1ccc(O)c(O)c1 (centres undefined) | 22µM* | · | 28µM* | 13µM*
CC(C)c1ccc(/C=N/NC(=O)C(=O)NCCCN2CCOCC2)cc1 | -2% | 34 | 14µM* | -8%
O=S(=O)(NC(=NCc1ccccc1)c1ccc(F)cc1)c1ccc(Cl)cc1 | 1% | · | -14% | ·
Cc1nc(-c2coc3c(O)c(O)ccc3c2=O)cs1 | 7.1µM* | · | -13% | -22%
O=C(CN1C(=O)C2C3CCC(C3)C2C1=O)OCC(=O)c1cccc([N+](=O)[O-])c1 (centres undefined) | 2% | 68 | -15% | -10%
NNC(=O)c1sccc1OCc1ccc(F)cc1 | 7% | · | 10µM* | ·
NNC(=O)C1CC1c1ccccc1 (centres undefined) | -4% | -17 | 4µM* | ·
O=C(CC(c1ccccc1)c1ccccc1O)NCc1ccco1 (centres undefined) | -5% | 0 | 3% | 16µM*
O=C(CSCc1ccccc1Cl)N/N=C/c1ccco1 | 10% | · | 25µM* | ·
CCO/C(=C/c1sc2ccc(OC)cc2[n+]1CCCS(=O)(=O)[O-])CC | -20% | 33 | -5% | -22%
COc1ccc(NC2c3ccccc3C(=O)N2Cc2ccco2)cc1OC (centres undefined) | -1% | 4 | -8% | -7%
COc1cccc(C(=O)N(Cc2ccco2)Cc2cc3cccc(C)c3[nH]c2=O)c1 | ? | ? | 14µM* | ·
COC(=O)c1cc(OC)c(OC)cc1N=CC1=C(O)CC(C)(C)CC1=O | 6% | 5 | 1µM* | ?
Cc1ccc(C(=O)N2CCN(C3c4cccc5cccc(c45)C3NS(=O)(=O)c3ccccc3)CC2)cc1 (centres undefined) | 0% | -20 | 22µM* | -6%
SMILES | JMJD2E inh | PNC assembly inh | ALDH1A1 inh | HPGD inh
CCOC(=O)N1CCC(N2Cc3cccc(C(=O)NCc4ccc5c(c4)OCO5)c3C2=O)CC1 | -6% | · | 1% | ·
CC(C)(C)C(=O)NC(=S)Nc1sc2c(c1C(N)=O)CCC2 | -16% | · | 2µM* | ·
C/C(=N\NC(=O)c1cc(-c2cccc([N+](=O)[O-])c2)n[nH]1)c1ccccc1O | 25µM* | 50 | -4% | -21%
CCOc1ccc(NC(=O)CCn2c(=O)[nH]c3ccsc3c2=O)cc1 | 7% | 4 | 0% | -18%
COc1cc2oc(=O)c(Br)c(C)c2c(OC)c1OC | -4% | -15 | 13µM* | -13%
O=C(CCl)NCc1cc(-c2ccc(Cl)cc2)no1 | -1% | · | 22µM* | ·
Cc1cc(C)c(S(=O)(=O)N2CCCOC2CNC(=O)C(=O)NCc2ccncc2)c(C)c1 (centres undefined) | 2% | 14 | 9% | -7%
COc1ccc(NC(=O)c2cc3c(=O)n4ccccc4nc3n2C)cc1OC | 2% | · | 3% | ·
COc1ccc(-c2nnc(SCc3nnc(-c4ccccc4)o3)n2-c2ccccc2)cc1 | 4% | ? | -2% | 7.9µM*
CCCCN(CCCC)C(=S)N/N=C/c1c(C)[nH]n(-c2ccccc2)c1=O | ? | 44 | 5µM* | -29%
O=C1Cc2ccccc2Sc2ccccc21 | ? | 12 | ? | ?
O=C(NCc1cccnc1)Nc1ccc2c(c1)OCO2 | 3% | · | 2% | ·
CC(=O)N[C@@H]1CONC1=O | · | · | -1%[13.5 µM] | -2%
CNC(=O)CS(=O)CC(=O)Nc1cc(OCCOC)c(Cl)cc1Cl (centres undefined) | 7% | · | 1% | ·
CCCNC(=O)C(=O)NCCC1=CCCCC1 | 1% | 12 | 6% | -2%
Cn1c(COc2ccc3ccccc3c2)nnc1SCC(=O)OC1CCCCC1 | -5% | 12 | -1% | -14%
C/C(=N\NC(=O)CSc1nc2ccccc2s1)c1ccco1 | 7% | ? | 2.8µM* | -26%
COc1ccc(N2C(=O)C(Cl)=C(Oc3cccc(OC)c3)C2=O)cc1 | -6% | · | 18µM* | ·
COC(=O)c1onc(-c2c(Cl)cccc2Cl)c1C(=O)OC | -3% | · | 3% | ·
CCOC(=O)c1sc(NC(=O)c2cccc(S(=O)(=O)N(CC)CC)c2)cc1C | ? | -8 | 12% | 11%
Cc1ccc(-c2n[nH]c(=O)c3ccccc23)cc1S(=O)(=O)NCCN1CCOCC1 | 8% | -24 | 2% | 13µM*
COc1ccc(OC)c(C2C(C(C)=O)=C(O)C(=O)N2CCN2CCOCC2)c1 (centres undefined) | -26% | 25 | ? | -14%
CCOCC(=O)Nc1nc2ccc(OC)cc2s1 | -1% | -15 | 18µM* | -12%
CN(C)Cc1ccc(-c2cc3onc(-c4ccccc4)c3c(=O)n2C)cc1 | · | · | -4%[13.5 µM] | -2%
Cc1cc(C)nc(SCc2nc3nc(C)cc(C)n3c2Br)n1 | ? | -25 | ? | ?
SMILES | JMJD2E inh | PNC assembly inh | ALDH1A1 inh | HPGD inh
COC(=O)[C@@H](NC(=O)Nc1ccc(OC(F)(F)F)cc1)C(C)C | -5% | 0 | ? | 28µM*
COc1ccccc1NS(=O)(=O)c1cccc(C(=O)N/N=C(\C)c2ccc3c(c2)OCCO3)c1 | 1% | 22 | 25µM* | -9%
COc1cc(/C=N/NC(=O)c2nonc2C)ccc1O | 0% | · | -3% | ·
O=C(CN1CC(=O)Nc2ccccc21)Nc1ccc(F)c(F)c1 | ? | · | 6.3µM* | ·
CCc1nnc(SCC(=O)NC2CCCC2)nc1CC | 9% | -24 | 12% | 16µM*
Cc1sc2ncnc(NCC3CCCO3)c2c1C (centres undefined) | -10% | 33 | -12% | -15%
CC(=O)NCCc1c[nH]c2ccc(O)cc12 | ? | · | -5% | 11µM*!
CCCN(CCC)C[C@@H]1CCCCN1CCNC(=O)N1c2ccccc2C(=O)Nc2cccnc21 | 10% | · | 1% | -8%
O=C(CCc1ccc(S(=O)(=O)NC2CCCCC2)cc1)NCc1cccnc1 | 6% | · | 13µM* | ·
FC(F)(F)c1ccc(-c2noc(CN3CCCN(C4CCCCC4)CC3)n2)cc1 | -30% | · | 6% | ·
